# Measurements: the supplement of paper PMC6555819
# Legend:
# Test in all cases: PBM binding z-score (relative to random genomic background probes); higher = stronger binding; sequences stand for … in GC…GCGATTGACAGCGTAGAATGAAGG
# [1] = test system: PPARg:RXRa DBDmut IVT, anti-RXR (DBD mutation: RXRa K156A/R161A, NR concentration 270 nM, RXRa partner concentration 90 nM)
# Procedure, shortened: (§1)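 On custom Agilent 4×180K arrays, double-stranded probes with 34-nt variable regions carried direct-repeat seeds, single-nucleotide variants, half-site ablations or random human genomic background. Ligand-free nuclear receptor dimers were applied for 1 h, and binding was read with antibodies against each partner (one per run). Binding z-scores come from regression-normalized fluorescence, with the random background probes as reference.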
# [2] = test system: PPARg:RXRa IVT, anti-PPARg (NR concentration 270 nM, RXRa partner concentration 90 nM)
# Procedure, shortened: as §1
# [3] = test system: PPARg DBDmut:RXRa IVT, anti-PPARg (DBD mutation: PPARg1 K132A/R137A, NR concentration 270 nM, RXRa partner concentration 90 nM)
# Procedure, shortened: as §1
# [4] = test system: PPARg DBDmut IVT, anti-PPARg (DBD mutation: PPARg1 K132A/R137A, NR concentration 270 nM)
# Procedure, shortened: as §1
# [5] = test system: PPARg homodimer (NR concentration 180 nM)
# Procedure, shortened: as §1
# [6] = test system: PXR:RXRa (NR concentration 270 nM, RXRa partner concentration 90 nM)
# Procedure, shortened: as §1
# [7] = test system: PXR homodimer (NR concentration 270 nM)
# Procedure, shortened: as §1
# [8] = test system: RARa:RXR (NR concentration 270 nM, RXRa partner concentration 90 nM)
# Procedure, shortened: as §1
# [9] = test system: RARa homodimer (NR concentration 270 nM)
# Procedure, shortened: as §1
# [10] = test system: RARb:RXRa (NR concentration 270 nM, RXRa partner concentration 90 nM)
# Procedure, shortened: as §1
# [11] = test system: RARb homodimer (NR concentration 270 nM)
# Procedure, shortened: as §1
# [12] = test system: RARg:RXRa (NR concentration 270 nM, RXRa partner concentration 90 nM)
# Procedure, shortened: as §1
# [13] = test system: RARg homodimer (NR concentration 270 nM)
# Procedure, shortened: as §1
# [14] = test system: RXRa DBDmut IVT, anti-RXR (DBD mutation: RXRa K156A/R161A, NR concentration 90 nM)
# Procedure, shortened: as §1
# [15] = test system: RXRa homodimer (NR concentration 180 nM)
# Procedure, shortened: as §1
# [16] = test system: THRa:RXRa (NR concentration 90 nM, RXRa partner concentration 90 nM)
# Procedure, shortened: as §1
# [17] = test system: THRa homodimer (NR concentration 90 nM)
# Procedure, shortened: as §1
# [18] = test system: VDR homodimer (NR concentration 270 nM)
# Procedure, shortened: as §1
Sequence,PBM binding z-score [1],PBM binding z-score [2],PBM binding z-score [3],PBM binding z-score [4],PBM binding z-score [5],PBM binding z-score [6],PBM binding z-score [7],PBM binding z-score [8],PBM binding z-score [9],PBM binding z-score [10],PBM binding z-score [11],PBM binding z-score [12],PBM binding z-score [13],PBM binding z-score [14],PBM binding z-score [15],PBM binding z-score [16],PBM binding z-score [17],PBM binding z-score [18]
GCGGCTAGGTCAGGTTGGTCAGCTAACGGGTACG,1.28,1.36,-1.08,-0.633,0.749,0.325,-0.293,0.825,-0.0979,3.26,2.8,2.47,3.36,0.271,1.07,1.85,0.788,0.247
TCTTGTAGATCAATAGAGGTTACGAAAGTGCGCT,1.83,1.63,0.944,0.638,0.416,3.21,0.389,2.22,0.489,1.24,1.7,1.05,0.657,0.65,1.54,2.75,0.12,0.507
TCTATTAGTTGATTAGGGCTACCGAAACAGCGGA,1.71,0.487,0.367,0.888,1.29,0.181,0.128,0.22,0.748,0.309,-0.115,0.318,0.15,0.904,0.363,0.166,-0.0313,0.356
ACTTACGGGTCAACGAGGTTATATCACGCGTATA,2.95,3.92,0.992,1.71,2.52,5.03,3.3,4.76,0.919,4.28,3.73,5.37,4.95,2.74,6.14,4.04,1.45,3.3
GCAGACAGGTCAAACGCAGGTAACTCAGGGTGGC,2.15,1.91,0.427,-0.842,2,3.06,-0.42,4.18,-0.318,4.17,2.7,5.58,4.53,2.16,4.65,3.23,-0.195,0.795
ATCTCTAGGTCAAGTTCAGTGAAAGATCGATAGA,6.76,6.5,2.13,1.61,2.41,3.45,2.13,3.16,1.74,4.55,3.89,4.93,5.92,2.98,3.73,3.44,2.16,3.44
ACTATTAGTTGACGTAGGGCAACCGATACGACGC,0.188,0.602,1.2,0.785,0.291,-0.373,0.109,-0.162,0.628,0.773,0.993,0.445,0.82,0.582,0.328,0.925,-0.0539,0.159
AGAATGAGGTTAAGATCAGGGAAACAGAATACAT,2.82,2.83,1.43,0.885,0.847,1.38,0.732,2.08,0.481,2.01,0.9,2.17,1.52,0.973,2.58,2.67,0.768,0.379
CCTATTGGGCCAAGGTCATTGATCAGTCAAAGCA,1.98,2.52,-0.54,0.103,2.09,3.72,1.21,3.94,0.101,3.33,3.15,3.81,3.22,1.62,3.07,3.6,2.3,3.13
TCTAGTTGGTCACGGAGGTCACATACGACGGGTA,2.69,4.21,1.22,1.14,2.46,4.38,1.7,4.13,1.16,3.84,4.57,4.42,4.92,1.16,4.57,3.68,2.58,2.84
ATCTCTAGGTACGACTCAGTTCAGTGAAGAACGC,0.59,0.456,0.443,1.02,0.793,1.4,1.82,0.363,1.28,0.504,0.848,0.255,0.331,1.19,0.123,0.879,0.878,2.02
ACAGACAGCTGAGTGAAGGTAACTCAGCTGGACG,-0.835,-0.364,-0.856,-0.718,-1.12,-0.593,-0.603,-0.513,-0.693,-0.274,-0.758,-0.23,-0.426,-0.997,0.00757,-0.178,-0.586,-0.66
GTACCAAGGTGAATAGGTCGTTGACGAGTAGGCG,1.8,2.86,0.144,-0.0212,1.04,0.88,0.00593,1.93,-0.182,2.23,1.93,2.91,1.53,-0.0525,2.19,1.92,0.438,0.14
ATCTCTAGCTAAAGTTCAGTGAAAGATCGATAGA,-0.514,0.413,0.743,0.86,1.51,1.8,1.85,1.04,1.01,2.68,2.45,1.76,2.45,0.982,1.11,0.511,-0.124,1.9
ACTGACGGGTCAACGAGGTTATAGCACGCGTATA,0.94,2.54,0.338,0.241,1.88,4.39,2.3,4.36,0.626,3.87,3.27,4.88,4.97,1.69,5.11,3.63,0.781,3.7
